Measurements as given in the supplement of paper PMC10849652.
Of roughly 8,800 targets only a part is listed; those with a hit were picked by preference. About 0.5% of all pairs of compound and target were hits.

Assays:
Assay in all cases: log2 fold change, soluble protein after heating vs DMSO (PISA); higher = thermal stabilisation; K562 lysate, 10 uM; active = over 0.2 and 3.5 SD of the protein, either way, in both replicates (recomputed)
[1] = compound: C1=CC=C(C=C1)[C@H](COC2=CC3=C(C=C2)NC(=O)N3)NC(=O)C4=CC=CN(C4=O)CC5=CC(=C(C=C5)F)F
In short: (§1)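 Log-two fold change in thermal stability relative to solvent controls is reported from duplicates. For each sample, crude K562 extract from dounce-homogenised pellets in PBS pH 7.4 with 1 mM MgCl2, at 1 mg/mL protein, was treated with 10 μM compound for 30 min. Aliquots heated for 3 min across 48°C-58°C were pooled, brought to 0.5% NP-40 at 4°C and cleared at 21,000xg for 90 min. The supernatant was quantified by TMTpro 16plex LC-MS/MS with channel sums equalised.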

[2] = compound: CC1=C(SC2=C1C(=N[C@H](C3=NN=C(N32)C)CC(=O)N)C4=CC=C(C=C4)Cl)C
In short: as §1

[3] = compound: CC1=C2C(=CC=C1)N=C(N(C2=O)C3=CC=CC=C3C)CN4C=NC5=C(N=CN=C54)N
In short: as §1

[4] = compound: Cc1sc2c(c1C)C(c1ccc(Cl)cc1)=N[C@@H](CC(=O)OC(C)(C)C)c1nnc(C)n1-2
In short: as §1

[5] = compound: c1ccc([C@@H]2C[C@H]2NC2CCNCC2)cc1
In short: as §1

Measured: log2 fold change

C3orf33 (UniProt Q6P1S2)
inactive: [1] 0.074 | [2] 0.143 | [3] -0.386 | [4] -0.03 | [5] -0.226

C19orf54 (UniProt Q5BKX5)
inactive: [1] 0.04 | [2] 0.102 | [3] -0.007 | [4] 0.033 | [5] 0.043

ATP9B (UniProt O43861)
Chain of UniProt O43861 (O43861 whole entry, looked up): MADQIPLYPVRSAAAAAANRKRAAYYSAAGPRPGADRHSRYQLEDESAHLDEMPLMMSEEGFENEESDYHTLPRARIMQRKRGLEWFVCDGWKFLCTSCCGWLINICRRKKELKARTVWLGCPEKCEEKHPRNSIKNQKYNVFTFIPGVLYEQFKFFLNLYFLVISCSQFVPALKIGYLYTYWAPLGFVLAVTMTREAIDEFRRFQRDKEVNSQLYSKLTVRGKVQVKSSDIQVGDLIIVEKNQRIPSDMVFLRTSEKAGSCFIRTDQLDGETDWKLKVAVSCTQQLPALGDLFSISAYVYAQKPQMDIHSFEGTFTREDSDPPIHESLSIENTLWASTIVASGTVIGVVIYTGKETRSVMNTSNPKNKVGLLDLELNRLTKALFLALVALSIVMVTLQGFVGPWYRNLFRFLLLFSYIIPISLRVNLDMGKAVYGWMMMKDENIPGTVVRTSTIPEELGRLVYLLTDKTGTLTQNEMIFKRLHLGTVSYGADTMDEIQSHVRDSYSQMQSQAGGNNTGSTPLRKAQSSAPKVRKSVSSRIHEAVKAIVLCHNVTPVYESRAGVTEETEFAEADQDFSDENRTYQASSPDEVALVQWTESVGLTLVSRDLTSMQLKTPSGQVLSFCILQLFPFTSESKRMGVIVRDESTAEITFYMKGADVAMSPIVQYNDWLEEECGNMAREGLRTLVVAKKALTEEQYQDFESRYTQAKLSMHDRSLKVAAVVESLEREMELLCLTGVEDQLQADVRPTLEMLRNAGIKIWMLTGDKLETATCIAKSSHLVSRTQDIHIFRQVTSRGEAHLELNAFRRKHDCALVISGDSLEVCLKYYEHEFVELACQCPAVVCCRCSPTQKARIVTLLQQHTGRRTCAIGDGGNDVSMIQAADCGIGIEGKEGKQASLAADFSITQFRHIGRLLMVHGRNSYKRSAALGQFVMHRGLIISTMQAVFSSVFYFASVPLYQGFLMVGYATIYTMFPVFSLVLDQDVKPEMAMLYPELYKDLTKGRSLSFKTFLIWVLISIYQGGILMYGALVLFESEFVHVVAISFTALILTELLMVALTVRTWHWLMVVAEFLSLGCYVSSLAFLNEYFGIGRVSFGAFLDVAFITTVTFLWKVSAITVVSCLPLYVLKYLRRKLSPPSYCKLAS
inactive: [1] 0.109 | [2] -0.028 | [3] 0.015 | [4] -0.019 | [5] -0.079

CHD4 isoform 2 (UniProt Q14839)
inactive: [1] 0 | [2] 0.003 | [3] 0.029 | [4] 0.021 | [5] 0.009

CDK16 isoform 2 (UniProt Q00536)
Chain of UniProt Q00536 (Q00536 whole entry, looked up): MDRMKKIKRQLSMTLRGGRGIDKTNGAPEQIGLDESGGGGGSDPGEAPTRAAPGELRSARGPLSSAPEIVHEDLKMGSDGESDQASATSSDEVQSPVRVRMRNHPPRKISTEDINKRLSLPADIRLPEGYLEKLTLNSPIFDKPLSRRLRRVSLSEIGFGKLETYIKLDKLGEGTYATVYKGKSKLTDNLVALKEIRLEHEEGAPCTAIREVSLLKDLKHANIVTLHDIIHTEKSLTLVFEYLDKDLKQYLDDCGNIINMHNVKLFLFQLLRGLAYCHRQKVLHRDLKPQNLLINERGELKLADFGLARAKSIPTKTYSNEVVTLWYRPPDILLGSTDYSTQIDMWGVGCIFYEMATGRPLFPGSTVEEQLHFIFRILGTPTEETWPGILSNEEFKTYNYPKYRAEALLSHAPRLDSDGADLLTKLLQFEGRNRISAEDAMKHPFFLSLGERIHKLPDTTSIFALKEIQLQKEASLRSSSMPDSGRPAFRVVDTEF
inactive: [1] -0.02 | [2] -0.059 | [3] -0.11 | [4] -0.011 | [5] -0.049

CALB2 (UniProt P22676)
Chain of UniProt P22676 (P22676 whole entry, looked up): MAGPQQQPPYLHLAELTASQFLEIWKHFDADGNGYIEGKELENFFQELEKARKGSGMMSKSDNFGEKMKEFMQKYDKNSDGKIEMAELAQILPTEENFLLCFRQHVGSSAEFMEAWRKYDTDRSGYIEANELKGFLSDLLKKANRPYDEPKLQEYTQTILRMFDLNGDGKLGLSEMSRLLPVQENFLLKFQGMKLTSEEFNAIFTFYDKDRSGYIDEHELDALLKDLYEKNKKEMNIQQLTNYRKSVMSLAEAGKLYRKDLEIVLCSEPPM
inactive: [1] -0.067 | [2] -0.053 | [3] 0.009 | [4] -0.007 | [5] 0.013

CCNY (UniProt Q8ND76)
Chain of UniProt Q8ND76 (Q8ND76 whole entry, looked up): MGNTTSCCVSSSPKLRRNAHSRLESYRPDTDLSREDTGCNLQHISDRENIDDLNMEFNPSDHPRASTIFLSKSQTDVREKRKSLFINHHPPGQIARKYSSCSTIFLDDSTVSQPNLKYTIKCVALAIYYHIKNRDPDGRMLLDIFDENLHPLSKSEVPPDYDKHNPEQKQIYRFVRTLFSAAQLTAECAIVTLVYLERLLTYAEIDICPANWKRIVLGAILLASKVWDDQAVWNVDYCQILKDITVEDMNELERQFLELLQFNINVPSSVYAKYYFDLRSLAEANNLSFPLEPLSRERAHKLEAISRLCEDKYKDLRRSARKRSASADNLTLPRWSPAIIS
inactive: [1] -0.04 | [2] 0.048 | [3] -0.104 | [4] -0.064 | [5] -0.028

CEP41 (UniProt Q9BYV8)
Chain of UniProt Q9BYV8 (Q9BYV8 whole entry, looked up): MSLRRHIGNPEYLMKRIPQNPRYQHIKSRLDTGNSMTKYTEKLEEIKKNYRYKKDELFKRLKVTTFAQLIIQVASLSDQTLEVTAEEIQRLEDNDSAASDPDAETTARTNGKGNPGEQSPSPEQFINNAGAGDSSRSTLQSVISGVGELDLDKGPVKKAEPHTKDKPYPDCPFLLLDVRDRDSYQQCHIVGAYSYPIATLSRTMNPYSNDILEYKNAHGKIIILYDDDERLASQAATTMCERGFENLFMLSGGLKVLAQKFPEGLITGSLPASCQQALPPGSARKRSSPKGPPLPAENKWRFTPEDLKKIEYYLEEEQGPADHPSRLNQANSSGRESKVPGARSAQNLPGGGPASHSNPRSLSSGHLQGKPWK
inactive: [1] -0.026 | [2] -0.06 | [3] -0.106 | [4] -0.068 | [5] -0.045

ATXN2 (UniProt Q99700)
Chain of UniProt Q99700 (Q99700 whole entry, looked up): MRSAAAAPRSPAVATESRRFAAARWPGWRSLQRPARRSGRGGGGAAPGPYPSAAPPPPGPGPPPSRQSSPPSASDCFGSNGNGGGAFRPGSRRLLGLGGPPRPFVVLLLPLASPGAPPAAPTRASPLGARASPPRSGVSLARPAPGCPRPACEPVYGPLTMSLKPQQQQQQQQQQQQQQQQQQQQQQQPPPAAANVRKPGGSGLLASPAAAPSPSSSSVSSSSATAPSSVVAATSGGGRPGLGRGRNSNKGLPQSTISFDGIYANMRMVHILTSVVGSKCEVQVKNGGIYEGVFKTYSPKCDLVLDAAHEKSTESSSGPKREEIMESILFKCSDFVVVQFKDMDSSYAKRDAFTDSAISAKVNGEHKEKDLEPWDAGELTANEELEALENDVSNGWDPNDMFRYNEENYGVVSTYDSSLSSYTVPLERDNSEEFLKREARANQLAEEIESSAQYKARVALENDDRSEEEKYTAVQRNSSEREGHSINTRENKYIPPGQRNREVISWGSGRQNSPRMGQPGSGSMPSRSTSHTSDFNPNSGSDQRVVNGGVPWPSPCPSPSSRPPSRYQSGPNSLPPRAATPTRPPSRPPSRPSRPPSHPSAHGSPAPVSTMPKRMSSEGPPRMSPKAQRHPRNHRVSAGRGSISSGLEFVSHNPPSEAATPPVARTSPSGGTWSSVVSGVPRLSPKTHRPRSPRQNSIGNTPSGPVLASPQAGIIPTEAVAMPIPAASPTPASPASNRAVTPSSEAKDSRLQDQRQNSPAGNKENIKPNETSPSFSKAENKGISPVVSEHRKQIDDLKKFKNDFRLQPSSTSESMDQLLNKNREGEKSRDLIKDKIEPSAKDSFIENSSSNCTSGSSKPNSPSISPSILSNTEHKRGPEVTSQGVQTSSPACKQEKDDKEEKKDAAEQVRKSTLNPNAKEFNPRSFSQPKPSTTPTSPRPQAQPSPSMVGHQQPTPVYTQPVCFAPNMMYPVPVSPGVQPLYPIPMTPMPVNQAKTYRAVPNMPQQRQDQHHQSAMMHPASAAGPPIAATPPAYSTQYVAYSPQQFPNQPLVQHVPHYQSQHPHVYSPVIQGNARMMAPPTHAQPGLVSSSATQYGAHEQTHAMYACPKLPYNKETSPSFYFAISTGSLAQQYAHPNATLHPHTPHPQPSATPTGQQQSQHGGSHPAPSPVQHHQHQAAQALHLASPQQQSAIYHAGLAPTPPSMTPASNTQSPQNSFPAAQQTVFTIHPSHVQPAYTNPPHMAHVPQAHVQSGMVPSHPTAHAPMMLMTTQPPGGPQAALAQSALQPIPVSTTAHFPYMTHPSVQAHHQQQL
inactive: [1] 0.013 | [2] 0.016 | [3] 0.075 | [4] -0.02 | [5] -0.021

CHAC2 (UniProt Q8WUX2)
Chain of UniProt Q8WUX2 (Q8WUX2 whole entry, looked up): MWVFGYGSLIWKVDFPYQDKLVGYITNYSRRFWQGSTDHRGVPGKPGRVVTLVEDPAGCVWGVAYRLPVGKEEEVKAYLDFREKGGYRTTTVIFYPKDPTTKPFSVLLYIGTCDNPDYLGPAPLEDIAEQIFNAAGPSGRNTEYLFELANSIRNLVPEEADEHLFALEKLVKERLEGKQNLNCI
inactive: [1] 0.079 | [2] 0.005 | [3] 0.028 | [4] -0.025
active: [5] 0.344

C15orf41 (UniProt Q9Y2V0)
Chain of UniProt Q9Y2V0 (Q9Y2V0 whole entry, looked up): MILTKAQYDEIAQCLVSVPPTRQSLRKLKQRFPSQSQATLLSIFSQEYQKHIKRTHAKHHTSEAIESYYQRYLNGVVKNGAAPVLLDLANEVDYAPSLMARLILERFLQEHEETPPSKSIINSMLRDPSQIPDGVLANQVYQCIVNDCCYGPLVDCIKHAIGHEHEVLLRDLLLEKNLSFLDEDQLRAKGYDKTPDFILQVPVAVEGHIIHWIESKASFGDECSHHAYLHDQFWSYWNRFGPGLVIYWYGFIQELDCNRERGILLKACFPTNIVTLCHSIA
inactive: [1] 0.111 | [2] -0.007 | [3] 0.029 | [4] 0.084 | [5] -0.008

ATG10 (UniProt Q9H0Y0)
Chain of UniProt Q9H0Y0 (Q9H0Y0 whole entry, looked up): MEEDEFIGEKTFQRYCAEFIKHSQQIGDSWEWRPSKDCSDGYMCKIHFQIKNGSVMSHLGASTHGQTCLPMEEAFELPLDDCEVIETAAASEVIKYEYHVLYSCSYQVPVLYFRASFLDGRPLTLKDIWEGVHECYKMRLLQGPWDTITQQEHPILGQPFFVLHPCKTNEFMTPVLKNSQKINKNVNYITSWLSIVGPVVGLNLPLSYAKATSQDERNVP
inactive: [1] 0.008 | [2] 0 | [3] -0.057 | [4] 0.047 | [5] 0.076

BUD23 isoform 3 (UniProt O43709)
Chain of UniProt O43709 (O43709 whole entry, looked up): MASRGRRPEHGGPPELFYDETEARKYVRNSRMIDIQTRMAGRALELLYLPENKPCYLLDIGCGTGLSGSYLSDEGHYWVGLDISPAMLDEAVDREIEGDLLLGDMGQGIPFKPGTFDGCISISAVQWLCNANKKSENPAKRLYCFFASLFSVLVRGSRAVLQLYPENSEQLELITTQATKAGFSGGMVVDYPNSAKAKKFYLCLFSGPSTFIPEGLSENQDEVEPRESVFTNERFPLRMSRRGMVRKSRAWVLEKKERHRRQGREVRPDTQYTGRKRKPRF
inactive: [1] 0.076 | [2] 0.03 | [3] 0.021 | [4] 0 | [5] -0.154
